# Experimental data from the supplement of paper PMC11624193, “Coupling cellular drug-target engagement to downstream pharmacology with CeTEAM” (Nature Communications, 2024).
# Where a name gives a salt, the structure may show the parent alone. Values without a mark were called inactive.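 Rule for the calls: active = log2 fold change beyond 2 SD from the library mean after excluding viability outliers; inactive = within 2 SD.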
# Biological target: PARP1 L713F-nLuc biosensor (HCT116) (UniProt P09874)
# Assay: PARP1 L713F-nLuc/akaLuc ratio relative to DMSO control (biosensor stabilization) (fold change); higher = more PARP1 biosensor stabilization (target engagement / stabilizer), active = hit call of the paper
# Settings: stock concentration (mM; final µM = stock mM x 1): 10; 24 h
# PARP1 L713F-nLuc biosensor (HCT116), sequence (P09874 whole entry L713F, looked up): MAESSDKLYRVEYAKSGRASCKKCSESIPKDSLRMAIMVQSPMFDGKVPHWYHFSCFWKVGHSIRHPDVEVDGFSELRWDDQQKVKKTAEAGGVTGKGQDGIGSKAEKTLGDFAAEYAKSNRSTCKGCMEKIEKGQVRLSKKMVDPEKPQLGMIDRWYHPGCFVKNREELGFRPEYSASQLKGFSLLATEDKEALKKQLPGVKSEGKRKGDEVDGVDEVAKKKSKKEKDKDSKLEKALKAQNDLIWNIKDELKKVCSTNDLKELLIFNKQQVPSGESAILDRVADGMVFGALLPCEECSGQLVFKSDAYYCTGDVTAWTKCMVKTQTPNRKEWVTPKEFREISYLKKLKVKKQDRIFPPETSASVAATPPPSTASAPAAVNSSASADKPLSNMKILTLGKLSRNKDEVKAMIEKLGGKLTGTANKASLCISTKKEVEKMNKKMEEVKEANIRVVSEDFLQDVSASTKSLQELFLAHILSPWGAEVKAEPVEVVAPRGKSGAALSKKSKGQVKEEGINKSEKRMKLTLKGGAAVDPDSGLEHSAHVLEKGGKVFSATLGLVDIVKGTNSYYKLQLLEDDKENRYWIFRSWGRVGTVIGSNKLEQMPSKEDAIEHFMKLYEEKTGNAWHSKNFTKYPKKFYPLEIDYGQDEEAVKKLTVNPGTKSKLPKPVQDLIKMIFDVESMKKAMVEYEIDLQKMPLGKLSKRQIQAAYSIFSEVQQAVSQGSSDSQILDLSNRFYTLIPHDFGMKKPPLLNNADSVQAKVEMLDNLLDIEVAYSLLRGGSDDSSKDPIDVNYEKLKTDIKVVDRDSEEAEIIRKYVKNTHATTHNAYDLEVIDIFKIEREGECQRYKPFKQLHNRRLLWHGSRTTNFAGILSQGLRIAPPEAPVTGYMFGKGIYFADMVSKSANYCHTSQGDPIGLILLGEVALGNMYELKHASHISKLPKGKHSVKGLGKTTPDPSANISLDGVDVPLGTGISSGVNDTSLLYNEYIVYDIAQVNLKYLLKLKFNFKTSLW
row,SMILES,PARP1 L713F-nLuc/akaLuc ratio
1,C=CC(=O)N1CCC[C@@H](n2nc(-c3ccc(Oc4ccccc4)cc3)c3c(N)ncnc32)C1,0.773
2,NC(=O)c1ccc(Oc2ccc(C(N)=O)cc2)cc1,1.27
3,C=CC(=O)N1CCC(Oc2cc3c(Nc4ccc(Cl)c(Cl)c4F)ncnc3cc2OC)CC1 [Poziotinib (HM781-36B)],1.28
4,O=c1cc(-c2ccc(O[C@@H]3O[C@H](CO)[C@@H](O)[C@H](O)[C@H]3O)cc2)oc2cc(O)c([C@@H]3O[C@H](CO)[C@@H](O)[C@H](O)[C@H]3O[C@@H]3OC[C@H](O)[C@H](O)[C@H]3O)c(O)c12 [Vaccarin],0.723
5,CCN(CC)Cc1cc(Nc2ccnc3cc(Cl)ccc23)ccc1O [Amodiaquine (dihydrochloride dihydrate)],0.819
6,CCCCCCCCc1ccc(CCC(N)(CO)CO)cc1 [Fingolimod (FTY720) HCl],0.577
7,O=C(Nc1ccnc(NC(=O)C2CC2)c1)c1c(Cl)cccc1Cl,1.13
8,O=C(/C=C\n1cnc(-c2cc(C(F)(F)F)cc(C(F)(F)F)c2)n1)NNc1cnccn1 [Selinexor (KPT-330)],0.434
9,FC(F)(F)c1ccc(CNc2ccc(Cc3c[nH]c4ncc(Cl)cc34)cn2)cn1 [Pexidartinib (PLX3397)],0.69
10,"O=c1ccoc2cc(O)cc(O)c12 [5,7-Dihydroxychromone]",1.02
11,Clc1ccc(-c2csc(NN=C3CCCC3)n2)cc1,0.775
12,O=C(NCC1(c2nc(-c3ccccc3)cs2)CCOCC1)c1cccc(-c2noc(C(F)(F)F)n2)c1,0.465
13,Cc1ncc(F)c(Nc2n[nH]c3c2CN(C(=O)N2C[C@@H](C)N(CC4CCOCC4)C[C@@H]2C)C3(C)C)n1,1.25
14,CC(C)(O)CC(=O)NCCn1ccc2ncnc(Nc3ccc(Oc4cccc(C(F)(F)F)c4)c(Cl)c3)c21,0.662
15,CCN(CC)C(=S)SSC(=S)N(CC)CC [Disulfiram],0.658
16,C#Cc1cccc(Nc2ncnc3cc(OCCOC)c(OCCOC)cc23)c1 [Erlotinib],0.565
17,O=C(CC[C@H](NC(=O)OCc1ccccc1)C(=O)O)NCCCC[C@H](NC(=O)OCc1ccccc1)C(=O)Nc1ccccc1,1.06

row,SMILES,PARP1 L713F-nLuc/akaLuc ratio
1,N#Cc1ccc(C(=O)N(Cc2cccs2)C2CC2)cc1,1.18
2,NC(=O)c1cccc2cn(-c3ccc([C@@H]4CCCNC4)cc3)nc12 [Niraparib (tosylate)],7.76 (active)
3,N=C(N)c1ccc(-c2ccc(-c3ccc(C(=N)N)cc3)o2)cc1 [Furamidine (dihydrochloride)],0.717
4,COc1cc2c(NC3CCN(C)CC3)nc(N3CCCN(C)CC3)nc2cc1OCCOCCN(C)C,1.43
5,Clc1ccc(Nc2nnc(Cc3ccncc3)c3ccccc23)cc1 [Vatalanib (PTK787) 2HCl],0.831
6,CN(C)Cc1ccc(-c2nc3cccc4c3n2CCNC4=O)cc1,8.09 (active)
7,NC(=O)C1CCCc2c1[nH]c1ccc(Cl)cc21 (stereo not drawn) [Selisistat],0.963
8,"CCCS(=O)(=O)Nc1ccc(F)c(C(=O)c2c[nH]c3ncc(-c4ccc(Cl)cc4)cc23)c1F [Vemurafenib (PLX4032, RG7204)]",0.608
9,C=C1CCC[C@]2(C)C=C3OC(=O)C(C)=C3C[C@@H]12 [Atractylenolide I],0.934
10,N[C@H]1C(O)O[C@H](CO)[C@@H](O)[C@@H]1O (stereo partly drawn) [Glucosamine (hydrochloride)],1.15
11,O=C(/C=C/c1ccc(O)c(O)c1)c1ccc(O[C@@H]2O[C@H](CO)[C@@H](O)[C@H](O)[C@H]2O)c(O)c1O [Marein],0.984
12,O=c1cc(N2CCOCC2)oc2c(-c3ccc4c(c3)OCCO4)csc12,0.39
13,c1cc(SSc2ccns2)sn1,1.1
14,O=C(NC[C@H](O)CN1CCc2ccccc2C1)c1ccnc(NC2CCC2)c1,0.738
15,COc1cc(N2CCN(C)CC2)ccc1Nc1nccc(-c2cn(C)c3cnccc23)n1,0.923
16,CC(=O)N1CCN([C@H]2CCC[C@@H](NC(=O)c3cc4c(F)ccc(C)c4[nH]3)C2)CC1,1.5
